This note sets out measurements from PubChem BioAssay (NCATS).

Results filed as inconclusive are left out. Active and inactive are the calls of the source. Unless noted, calls follow the shape of the dose curve; as a rule, active = well fitted curve in the direction sought with a large enough effect; inconclusive = small, poorly fitted or top-dose-only effect, or another doubt; inactive = no such curve, though single readings can be large; an effect the other way counts as inactive or inconclusive.

Assay [1] has as its target Retinoic acid receptor RXR-alpha (Homo sapiens) (UniProt P19793). Description: qHTS assay for small molecule agonists of retinoid X receptor alpha signaling (AID 588544; calls by dose curve;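 also: 0% = DMSO basal wells and 100% = reference agonist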). A general note: qHTS replaces the single test concentration by a dilution series.
The target of assay [2] is Thyroid hormone receptor beta (Homo sapiens) (UniProt P10828). Description: qHTS assay for small molecule agonists of thyroid hormone receptor beta signaling (AID 588545; calls by dose curve;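 also: 0% = DMSO only and 100% = 10 nM T3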). A digest of the protocol:
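Compounds were tested as agonists in TR-UAS-bla-GripTite HEK 293 cells. After 18 hrs at 37 C, CCF4 substrate was added and fluorescence read after 2 hrs at room temperature.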

The nature of assay [3]: qHTS assay for small molecule antagonists of retinoid X receptor alpha signaling (AID 588546; active = well fitted inhibition curve with a large enough effect in the signal ratio, with a control signal flat, not every such curve was filed as active; the % refers to the signal ratio;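 also: cells stimulated with 9-cis-retinoic acid as agonist; % is scaled to controls: 0 for no effect and ±100 for the full control effect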). The conditions noted are these: HEK293T RXRa-UAS-bla, beta-lactamase ratio, antagonist mode; measured here: W530 green channel, cytotoxicity proxy. The gist of the method: (§1)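 Beta-lactamase reporter inhibition, read as CCF4 fluorescence ratio (ex 405, em 460/530 nm) after 2 h at RT. HEK293T UAS-bla cells, 2500/well, were stimulated with 9-cis-RA at 500 or 100 nM final alongside test compound for 18 h at 37 C.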

The target in assay [4] is Retinoic acid receptor RXR-alpha (Homo sapiens) (UniProt P19793). The description is as above. The conditions noted are these: HEK293T RXRa-UAS-bla, beta-lactamase ratio, antagonist mode. A digest of the protocol: as §1
Chain of Retinoic acid receptor RXR-alpha (Homo sapiens) (P19793 whole entry, looked up): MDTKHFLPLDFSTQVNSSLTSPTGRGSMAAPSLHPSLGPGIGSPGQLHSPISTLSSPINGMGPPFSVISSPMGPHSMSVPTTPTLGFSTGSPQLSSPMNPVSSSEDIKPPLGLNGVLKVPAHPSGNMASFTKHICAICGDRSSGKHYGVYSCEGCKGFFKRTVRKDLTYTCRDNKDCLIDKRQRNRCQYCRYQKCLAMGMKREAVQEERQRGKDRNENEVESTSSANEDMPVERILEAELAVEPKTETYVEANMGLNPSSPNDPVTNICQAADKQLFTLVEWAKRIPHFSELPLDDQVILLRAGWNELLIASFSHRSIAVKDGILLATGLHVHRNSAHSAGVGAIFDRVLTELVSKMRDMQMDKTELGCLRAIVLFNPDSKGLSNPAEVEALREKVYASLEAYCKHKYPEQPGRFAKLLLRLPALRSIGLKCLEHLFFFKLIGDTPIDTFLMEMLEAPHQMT
Assay [5] has as its target Thyroid hormone receptor beta (Homo sapiens) (UniProt P10828). The assay is described as follows: qHTS assay for small molecule antagonists of thyroid hormone receptor beta signaling (AID 588547; active = well fitted inhibition curve with a large enough effect in the signal ratio, with a control signal flat, not every such curve was filed as active; the % refers to the signal ratio;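 also: cells stimulated with 0.4 nM T3 agonist during compound exposure; series mostly up to about 77 µM; % is scaled to controls: 0 for no effect and ±100 for the full control effect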). The conditions noted are these: TR-UAS-bla HEK293, beta-lactamase ratio, antagonist mode, 18 h. A digest of the protocol:
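TR-UAS-bla GripTite HEK293 cells in 2% charcoal/dextran FBS medium were preincubated 4 h at 37 C, given compound (0.59 nM to 92 uM) plus 0.4 nM T3 (final) for 18 h, then CCF4 for 2 h at RT; Hill fit gave IC50.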

The target in assay [6] is Voltage-gated inwardly rectifying potassium channel KCNH2 (Homo sapiens) (UniProt Q12809). The assay is described as follows: qHTS Assay for Small Molecule Inhibitors of the Human hERG Channel Activity (AID 588834).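 Also: top concentration of the series differs between compounds; % is scaled to controls: 0 for no effect and ±100 for the full control effect; lower thallium flux fluorescence means stronger hERG block; nearly all actives have a fitted effect of over 50% in size.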 The gist of the method: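 U2OS cells transduced with hERG via BacMam (MOI ~100), plated 2000/well, loaded with FluxOR thallium dye, compound ~10 min, then stimulation buffer; fluorescence decrease read kinetically; AC50 from Hill fits.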
Chain of Voltage-gated inwardly rectifying potassium channel KCNH2 (Homo sapiens) (Q12809 whole entry, looked up): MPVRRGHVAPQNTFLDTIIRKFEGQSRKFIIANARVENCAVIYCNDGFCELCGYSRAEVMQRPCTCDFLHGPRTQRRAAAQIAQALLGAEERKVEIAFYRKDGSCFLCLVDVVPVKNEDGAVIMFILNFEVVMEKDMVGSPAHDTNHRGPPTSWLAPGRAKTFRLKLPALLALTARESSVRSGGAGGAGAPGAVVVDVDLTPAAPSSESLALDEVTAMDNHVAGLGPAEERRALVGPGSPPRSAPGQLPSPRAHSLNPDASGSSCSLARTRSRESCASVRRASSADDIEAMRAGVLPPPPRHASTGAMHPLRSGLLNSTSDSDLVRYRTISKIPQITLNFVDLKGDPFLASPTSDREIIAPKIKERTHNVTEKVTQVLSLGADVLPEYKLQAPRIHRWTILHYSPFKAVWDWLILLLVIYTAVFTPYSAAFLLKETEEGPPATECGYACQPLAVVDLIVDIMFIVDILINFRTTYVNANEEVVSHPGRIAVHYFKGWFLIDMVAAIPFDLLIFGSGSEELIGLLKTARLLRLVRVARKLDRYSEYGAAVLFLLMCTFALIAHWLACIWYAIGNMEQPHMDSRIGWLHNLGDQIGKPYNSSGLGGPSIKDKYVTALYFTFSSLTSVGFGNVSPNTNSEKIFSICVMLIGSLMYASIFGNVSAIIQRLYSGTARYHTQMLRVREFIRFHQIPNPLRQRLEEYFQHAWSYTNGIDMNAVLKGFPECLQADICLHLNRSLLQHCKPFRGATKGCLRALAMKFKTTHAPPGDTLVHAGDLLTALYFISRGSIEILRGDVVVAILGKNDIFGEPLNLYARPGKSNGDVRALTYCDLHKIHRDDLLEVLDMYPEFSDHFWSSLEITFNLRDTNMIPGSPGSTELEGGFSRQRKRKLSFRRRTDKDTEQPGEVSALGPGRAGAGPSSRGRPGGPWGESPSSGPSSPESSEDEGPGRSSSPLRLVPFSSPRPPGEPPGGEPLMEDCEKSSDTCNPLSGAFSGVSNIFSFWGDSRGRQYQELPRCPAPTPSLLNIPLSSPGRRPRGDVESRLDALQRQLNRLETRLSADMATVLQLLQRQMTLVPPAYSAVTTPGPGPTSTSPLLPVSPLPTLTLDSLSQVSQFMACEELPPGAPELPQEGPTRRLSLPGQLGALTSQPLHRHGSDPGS

The nature of assay [7]: qHTS assay for small molecule activators of the p53 signaling pathway (AID 651743; active = well fitted activation curve with a large enough effect in the signal ratio, not every such curve was filed as active; the % refers to the signal ratio; also: series mostly up to about 92 µM; % of control where 0% means no effect). The conditions noted are these: HCT-116 p53RE-bla, beta-lactamase FRET ratio, 16 h; stronger effect = higher value. The gist of the method:
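Cell-based beta-lactamase reporter (p53 response elements, HCT-116 background). After a 5-hour preincubation, cells received compound for 16 hours at 37 C; substrate development ran 2 hours at room temperature.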

Assay [8] can be described thus: qHTS assay for small molecule activators of the nuclear factor-kappa B (NF-kB) signaling pathway (AID 651749; active = well fitted activation curve with a large enough effect in the signal ratio; the % refers to the signal ratio; also: series mostly up to about 77 µM; % of control where 0% means no effect). The conditions noted are these: NF-kB-bla ME-180 cells, beta-lactamase FRET ratio, 16 h; stronger effect = higher value. The gist of the method:
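Screening used 2,000 ME-180 reporter cells per well exposed to pinned compound (23 nL) or DMSO; after 16 hr at 37C, beta-lactamase expression under NF-kB control was assessed through FRET.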

For assay [9], the target named is Tumor necrosis factor (Homo sapiens) (UniProt P01375). The assay is described as follows: qHTS assay to identify small molecules that stimulate Tumor Necrosis Factor-alpha (TNF-alpha) secretion (AID 651757; active = well fitted curve in the direction sought with a large enough effect in the signal ratio; the % refers to the signal ratio; also: 0% is about no effect). A digest of the protocol: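 Read-out is HTRF, a TR-FRET sandwich of cryptate- and XL665-labeled anti-TNF-alpha antibodies detecting cytokine secreted by THP-1 cells. Cells had been incubated with test compounds at 37 C for 17 hrs beforehand.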
Chain of Tumor necrosis factor (Homo sapiens) (P01375 whole entry, looked up): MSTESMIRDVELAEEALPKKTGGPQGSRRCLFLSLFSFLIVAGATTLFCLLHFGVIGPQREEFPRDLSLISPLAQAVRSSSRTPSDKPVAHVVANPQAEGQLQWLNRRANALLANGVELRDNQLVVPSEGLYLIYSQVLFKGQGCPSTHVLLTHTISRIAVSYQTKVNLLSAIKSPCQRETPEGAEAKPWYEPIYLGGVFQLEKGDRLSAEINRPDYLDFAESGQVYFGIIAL

The nature of assay [10]: qHTS assay for environmental chemicals that activate the Aryl hydrocarbon Receptor (AhR) signaling pathway (AID 651777). Also: nearly all actives have a fitted effect of over 15% in size. Also: potency is read from the fitted curve at half-maximal effect. As to activation: % of control where 0% means no effect. The conditions noted are these: 1A2-DRE human hepatoma cells, luciferase, 24 h; activation: stronger effect = higher value. A digest of the protocol: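 Human hepatoma 1A2-DRE cells stably carrying a DRE/CYP1A2 promoter–luciferase reporter, 1,200 cells/well, exposed to compound 24 hr at 37 C. Luciferase read by One-Glo luminescence after 30 min at room temperature; increased signal marks AhR activation.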

In assay [11] the target is Peroxisome proliferator-activated receptor alpha (Homo sapiens) (UniProt Q07869). The assay is described as follows: qHTS assay for small molecule agonists of the peroxisome proliferator-activated receptor alpha (PPARalpha) signaling pathway (AID 651778). Also: % of control where 0% means no effect. The conditions noted are these: PathHunter PPARalpha complementation, chemiluminescence, 6 h; stronger effect = higher value. The gist of the method: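 Cells plated at 2,000/well and held overnight at 37 C, 5% CO2, then compound added by pin tool for 6 hr; after PathHunter detection reagent and 60 min at room temperature, chemiluminescence from enzyme complementation was read.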
Chain of Peroxisome proliferator-activated receptor alpha (Homo sapiens) (Q07869 whole entry, looked up): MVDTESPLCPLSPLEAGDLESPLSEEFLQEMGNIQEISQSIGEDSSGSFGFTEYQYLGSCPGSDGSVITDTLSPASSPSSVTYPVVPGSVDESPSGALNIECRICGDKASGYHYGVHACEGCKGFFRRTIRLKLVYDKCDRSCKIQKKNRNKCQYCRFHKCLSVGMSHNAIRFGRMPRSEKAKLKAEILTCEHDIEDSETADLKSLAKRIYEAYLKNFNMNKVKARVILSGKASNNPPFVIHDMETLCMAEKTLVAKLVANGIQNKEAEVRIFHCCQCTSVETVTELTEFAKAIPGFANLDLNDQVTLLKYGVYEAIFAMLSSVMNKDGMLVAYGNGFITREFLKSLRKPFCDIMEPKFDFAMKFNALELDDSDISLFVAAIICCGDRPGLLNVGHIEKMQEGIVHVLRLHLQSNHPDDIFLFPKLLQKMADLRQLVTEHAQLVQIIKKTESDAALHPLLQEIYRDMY

Assay [12] addresses Nuclear receptor ROR-gamma (Homo sapiens) (UniProt P51449). Description: qHTS assay for small molecule antagonists of the retinoid-related orphan receptor gamma (ROR-gamma) signaling pathway (AID 651802).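 Also: CHO cells with doxycycline-induced ROR-gamma expression; luciferase reporter luminescence driven by ROR response element; series mostly up to about 92 µM; % is scaled to controls: 0 for no effect and ±100 for the full control effect; nearly all actives have a fitted effect of over 60% in size.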 The gist of the method: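 CHO, TET-inducible ROR + RORE-LUC reporter, 1536-well qHTS. Compound pinned, doxycycline added, 16hr 37C/5% CO2. ONE-Glo, 30 min RT, luminescence; signal drop scored as antagonism.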

Assay [13] addresses Luciferin 4-monooxygenase (Photinus pyralis) (UniProt P08659). The assay is described as follows: Biochemical firefly luciferase enzyme assay for NPC (AID 624030). Also: nearly all actives have a fitted effect of over 70% in size. Also: potency is read from the fitted curve at half-maximal effect. The gist of the method: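 Counter-screen for direct inhibition of the luciferase enzyme by approved-drug library compounds, run at 10 nM enzyme in 50 mM Tris acetate (final). Luminescence was read within 5 min of enzyme-buffer addition and normalized to PTC124 versus DMSO (0%).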

The nature of assay [14]: S16 Schwann cell viability assay (CellTiter-Glo assay) (AID 624031).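 Also: series mostly up to about 58 µM; plate controls were DMSO-treated cells for no effect and cell-free wells for full effect; nearly all actives have a fitted effect of over 70% in size.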 A digest of the protocol: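 Native S16 rat Schwann cells, 500-750 cells/well in DMEM with 10% FBS, dosed with compound after overnight culture and incubated 24h at 37 degree Celsius/5% CO2. Viability by CellTiter-Glo luminescence; % activity normalized to no-cell wells and DMSO-treated cells.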
On the technique in general: ATP-based viability assays read luminescence as a measure of living cells.

Assay [15] is described as follows: qHTS assay for small molecule agonists of the antioxidant response element (ARE) signaling pathway (AID 651741; active = well fitted activation curve with a large enough effect in the signal ratio; the % refers to the signal ratio; also: potency is read from the fitted curve at half-maximal effect). The conditions noted are these: HepG2 ARE-bla reporter, beta-lactamase FRET ratio, 16 h. A digest of the protocol:
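Compounds in DMSO are pinned onto HepG2 ARE-bla cells (2,000/well) that were preincubated 5 h; plates stay 16 h at 37 C, then beta-lactamase activity is detected with LiveBLAzer B/G substrate by fluorescence.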

Assay [16] can be described thus: qHTS assay for small molecule disruptors of the mitochondrial membrane potential - 1 hr assay (AID 651754; calls by dose curve; also: potency is read from the fitted curve at half-maximal effect; nearly all actives have a fitted effect of over 35% in size). The gist of the method:
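HepG2, 2,000 cells/well, overnight attachment; cpd or DMSO 1 hr, 37C/5% CO2; Mito-MPS dye 30 min, 37C; fluorescence monomer (490/535) and aggregate (540/590).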

Assay [17] in a line: qHTS assay to identify small molecules that stimulate interleukin-8 (IL-8) secretion (AID 651758; active = well fitted activation curve with a large enough effect in the signal ratio; the % refers to the signal ratio; also: 0% is about no effect). A digest of the protocol: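 THP-1, 2000 cells/well; cpd 16 h, 37 C; add cryptate + XL665 anti-IL-8 Abs; RT 1-3 h; TR-FRET read.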
The nature of assay [18]: qHTS assay for small molecule disruptors of the mitochondrial membrane potential - 5 hr assay (AID 651755; calls by dose curve; also: potency is read from the fitted curve at half-maximal effect; nearly all actives have a fitted effect of over 40% in size). The conditions noted are these: JC-1-type ratio dye. A digest of the protocol:
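HepG2 cells, attached overnight at 37C, were exposed to compound or DMSO for 5 hr at 37C, 5% CO2. Mito-MPS dye was then added for 30 min, and fluorescence read at 490/535 nm (monomers) and 540/590 nm (aggregates).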

A short description of assay [19]: S16 Schwann cell PMP22 intronic element firefly luciferase assay (AID 624032). Also: potency is read from the fitted curve at half-maximal effect; nearly all actives have a fitted effect of over 30% in size. The conditions noted are these: S16 rat Schwann cells, PMP22 element FLuc, 24 h. A digest of the protocol:
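Rat S16 Schwann cells stably carrying a PMP22 intronic element-driven Fluc reporter were seeded overnight, then exposed to compounds for 24 h at 37 °C. Luminescence was normalized to PTC124 (positive control) and DMSO (0% activity).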

Assay [20] can be described thus: S16 Schwann cell PMP22 intronic element beta-lactamase assay (AID 624044; calls by dose curve; also: potency is read from the fitted curve at half-maximal effect; nearly all actives have a fitted effect of over 15% in size). The conditions noted are these: S16 rat Schwann cells, PMP22 element beta-lactamase FRET, 24 h. A digest of the protocol: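 Rat S16 Schwann cells with beta-Lac driven by a PMP22 intronic element, compound-treated 24 h at 37 °C. LiveBLAzer FRET B/G read: 460 nm normalized to potassium clavulanate vs DMSO; 535 nm FRET as viability; concentration-effect curves classified.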

Chain of Thyroid hormone receptor beta (Homo sapiens) (P10828 whole entry, looked up): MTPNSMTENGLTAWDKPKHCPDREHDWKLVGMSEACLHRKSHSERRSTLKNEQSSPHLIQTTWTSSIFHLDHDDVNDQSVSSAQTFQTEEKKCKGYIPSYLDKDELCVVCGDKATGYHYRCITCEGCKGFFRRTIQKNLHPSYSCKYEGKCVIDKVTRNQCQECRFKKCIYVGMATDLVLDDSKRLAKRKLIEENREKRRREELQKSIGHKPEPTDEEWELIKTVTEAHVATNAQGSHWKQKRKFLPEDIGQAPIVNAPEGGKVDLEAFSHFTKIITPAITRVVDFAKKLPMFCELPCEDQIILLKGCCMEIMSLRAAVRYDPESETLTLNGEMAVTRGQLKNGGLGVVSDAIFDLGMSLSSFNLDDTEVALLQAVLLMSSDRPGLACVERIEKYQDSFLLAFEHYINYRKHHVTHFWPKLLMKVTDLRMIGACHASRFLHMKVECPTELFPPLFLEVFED
Chain of Luciferin 4-monooxygenase (Photinus pyralis) (P08659 whole entry, looked up): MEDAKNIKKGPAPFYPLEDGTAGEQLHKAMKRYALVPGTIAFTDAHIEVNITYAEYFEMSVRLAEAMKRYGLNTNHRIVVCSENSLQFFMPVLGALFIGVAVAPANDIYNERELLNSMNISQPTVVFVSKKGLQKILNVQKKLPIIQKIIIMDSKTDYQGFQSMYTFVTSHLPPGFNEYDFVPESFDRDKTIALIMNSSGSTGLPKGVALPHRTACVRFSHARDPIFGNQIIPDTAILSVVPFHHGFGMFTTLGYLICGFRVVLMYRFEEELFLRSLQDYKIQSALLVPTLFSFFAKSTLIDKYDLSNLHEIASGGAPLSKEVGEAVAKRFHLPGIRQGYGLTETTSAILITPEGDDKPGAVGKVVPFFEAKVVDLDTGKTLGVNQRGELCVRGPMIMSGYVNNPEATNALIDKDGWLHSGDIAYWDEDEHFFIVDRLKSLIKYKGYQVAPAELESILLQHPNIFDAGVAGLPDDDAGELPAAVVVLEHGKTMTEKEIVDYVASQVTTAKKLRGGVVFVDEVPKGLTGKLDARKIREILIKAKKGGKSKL
Chain of Nuclear receptor ROR-gamma (Homo sapiens) (P51449 whole entry, looked up): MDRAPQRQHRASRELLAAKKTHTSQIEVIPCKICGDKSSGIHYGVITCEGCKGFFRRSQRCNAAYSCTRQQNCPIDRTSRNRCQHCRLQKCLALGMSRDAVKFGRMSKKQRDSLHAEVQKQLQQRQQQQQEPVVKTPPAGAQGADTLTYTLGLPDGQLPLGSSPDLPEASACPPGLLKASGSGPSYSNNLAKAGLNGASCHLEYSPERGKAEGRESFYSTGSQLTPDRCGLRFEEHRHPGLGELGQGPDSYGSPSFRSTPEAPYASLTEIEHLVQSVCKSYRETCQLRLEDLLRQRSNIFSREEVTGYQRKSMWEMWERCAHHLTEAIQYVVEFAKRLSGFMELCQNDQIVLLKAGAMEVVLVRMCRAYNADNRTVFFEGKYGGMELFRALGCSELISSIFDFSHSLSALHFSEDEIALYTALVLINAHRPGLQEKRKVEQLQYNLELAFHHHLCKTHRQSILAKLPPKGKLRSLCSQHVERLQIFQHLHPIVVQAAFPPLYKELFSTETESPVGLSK

As to `CC(=O)O[C@@H]1CC(C)=C2[C@H]1[C@H](C)CC[C@H]2/C=C(\C)C(=O)O`, the call in assay [1], in [2], in assay [6], in assay [9] and in assay [12] was inactive. For the same molecule, the max response in [3] was -4.2%; in assay [4], 22.1% (inactive); in [11], -0.232% (inactive). Further, in [5], the activity change % (negative = inhibition) was 19.9% (inactive). Further, the activation in assay [7] was -5.82% (inactive); in assay [8], 0.932% (inactive); in [10], -0.287% (inactive).

Regarding `CC(=O)O[C@H]1C(=O)[C@@]2(C)[C@H]([C@H](OC(=O)c3ccccc3)[C@]3(O)C[C@H](OC(=O)[C@H](O)[C@@H](NC(=O)c4ccccc4)c4ccccc4)C(C)=C1C3(C)C)[C@]1(OC(C)=O)CO[C@@H]1C[C@@H]2O`, the molecule was classed as inactive in assay [1], in assay [2], in assay [6] and in [14]. Also, in assay [5], the activity change % (negative = inhibition) was -8.03% (inactive). In addition, the Potency result in assay [13] is “inactive”. Further, the activation in assay [7] is 23.6% (inactive); in [8], 4.74% (inactive); in assay [10], 0.595% (inactive). Also, in [11], the max response is -1.23% (inactive).

Consider `Cc1ccc(N)cc1O`, for which the call in assay [1], in [2], in assay [6], in assay [9], in [17] and in assay [12] was inactive. The max response in assay [3] was -3.5%; in assay [4], 0.585% (inactive); in [11], -3.15% (inactive). In assay [5], the activity change % (negative = inhibition) is -1.32% (inactive). For the same molecule, the figures for the Potency in assay [15], in [16] and in [10] were 42.2 µM (active), 23.7 µM (active) and 44.7 µM (active), respectively. Further, the activation in assay [7] was 1.03% (inactive).

`Nc1ccccc1N`: the outcome in assay [1], in assay [2], in [6] and in assay [12] was inactive. The max response was 1.4% in assay [3], -8.62% (inactive) in [4] and -5.51% (inactive) in assay [11]. The activity change % (negative = inhibition) in [5] was -38.2% (inactive). Also, the Potency in [13] was 2.63 µM (active); in assay [15], 18.8 µM (active); in [16], 3.76 µM (active); in assay [18], 5.96 µM (active). Besides, the activation in assay [7] is 9.56% (inactive); in assay [8], -0.857% (inactive).

As for `CC[C@]1(O)CC2CN(CCc3c([nH]c4ccccc34)[C@@](C(=O)OC)(c3cc4c(cc3OC)N(C)[C@H]3[C@@](O)(C(=O)OC)[C@H](OC(C)=O)[C@]5(CC)C=CCN6CC[C@]43[C@@H]65)C2)C1` (stereo partly drawn), the Potency result in assay [13] is “inactive”. For the same molecule, the Potency in assay [19] was 0.721 µM (active); in [20], 0.224 µM (active).
